The results in this text go back to the supplement of paper PMC9897528.

In this experiment the test system is Scedosporium aurantiacum CBS 136046. Kind of experiment: growth inhibition relative to DMSO control (OD600); higher = more antifungal activity, active = 80 or more; extreme values may be limits of the assay. The note with it: 5 µM; 72 h; 37 °C.

A number with no mark means an inactive call.
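Note: conidia screened in RPMI 1640 medium under 5% CO2, growth read by spectrophotometer, medium with 0.5% DMSO serving as the untreated reference.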

On to `Nc1nc(Nc2ccc3nc(-c4ccc(F)cc4)cc(N)c3c2)cc(-c2ccccc2)n1`, for which the growth inhibition was 17.1%.

As for `Cc1cc(CCCOc2c(C)cc(-c3noc(C(F)(F)F)n3)cc2C)on1`, the growth inhibition is 9.58%.

Regarding `CC(C)n1cnc2c(NCc3ccccc3)nc(NCc3ccccc3)nc21`, the growth inhibition was 39.6%.

With `C=C(C)n1c(=O)n(Cc2ccccc2C)c2ccccc21`, the growth inhibition was 21.5%.

With `O=C(c1nc2c(C(F)(F)F)cc(C3CC3)cn2c1Cl)N1CCN([C@H]2CC[C@H](O)CC2)C(=O)C1`, the growth inhibition was 4.91%.

Turning to `N#C/C(=C1/SC[C@H](c2ccc(Cl)cc2Cl)S1)n1ccnc1`, the growth inhibition is 85.6% (active).

With `Cc1ncc([N+](=O)[O-])n1CC(C)O` (stereo not given), the growth inhibition is 22.7%.

Turning to `O=[N+]([O-])c1ccc2c(CCc3c[nH]c4ccccc34)c[nH]c2c1`, the growth inhibition was 48.7%.

For the molecule `CO[C@@]1(NC(=O)Cc2cccs2)C(=O)N2C(C(=O)O)=C(COC(N)=O)CS[C@@H]21`, the growth inhibition is 20.8%.

Turning to `CC(C)(C)c1ccc(OCCn2nc(C(=O)O)c3ccccc3c2=O)cc1`, the growth inhibition was 16.2%.

For the molecule `Nc1nc(F)nc2c1ncn2[C@H]1O[C@@H](CO)[C@H](O)[C@@H]1O`, the growth inhibition is 33.8%.

For the molecule `C[C@H]1COc2c(N3CCN(C)CC3)c(F)cc3c(=O)c(C(=O)O)cn1c23`, the growth inhibition is 6.31%.

In the case of `Nc1nc2c(ncn2COC(CO)CO)c(=O)[nH]1`, the growth inhibition was 11.1%.

On to `COc1ccc2c(c1)cc(CNC(=O)c1cc3ccccc3o1)n2CC(=O)O`, for which the growth inhibition is 17.7%.

As to `CCCC(=O)OCCc1ccccc1`, the growth inhibition is 0%.
